Experimental data taken from PubChem BioAssay.
The source made the active and inactive calls.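 The calls were made as follows, unless noted: active = fluorescence ratio normalized to control raised more than 50% in primary screen plus both repeat runs; inactive = the rest.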

Each molecule was assayed on TRPC4 beta (transient receptor potential cation channel C4), mouse (assay: activators of mouse TRPC4 channel, confirmation, cell-based, Fluo4 calcium, HEK293 TRPC4beta/mu-opioid, duplicates, 10 µM (AID 2426)). Settings: Fluo4 calcium fluorescence, at 10 µM.

outcome, inactive:
COc1cc(/C=C2\C(=N)N3N=C(S(C)(=O)=O)SC3=NC2=O)ccc1OC(=O)c1cccs1
c1ccc(CN2CCN(c3nc4ccccc4s3)CC2)cc1
COc1ccccc1N(C(=O)c1snc(C(N)=O)c1N)C(C(=O)NCc1ccccc1)c1ccc(O)cc1 (stereo not drawn)
Cc1ccc(SC(CC(=O)c2ccc(C(C)(C)C)cc2)C(=O)O)cc1 (stereo not drawn)
COc1ccc(C2CC(=O)c3cnc(N4CCN(Cc5ccccc5)CC4)nc3C2)cc1 (stereo not drawn)
CC(=O)Nc1ccc(S(=O)(=O)N2CCN(CCCOc3cc(C)ccc3C)CC2)cc1
COc1cc(/C=C/C(=O)OCC(=O)Nc2c(C)n(C)n(-c3ccccc3)c2=O)ccc1OCC#N
Cc1cc2oc(C(=O)N(Cc3ccco3)C3CCS(=O)(=O)C3)cc(=O)c2cc1Cl (stereo not drawn)
CCOCCCn1cnc2c(c1=O)c1nc3ccccc3nc1n2-c1ccc(C)cc1
O=C(c1ccccc1F)N1CCN(c2ccc([N+](=O)[O-])cc2-n2cccc2)CC1
CN(CC(=O)Nc1ccc(F)cc1)C(=O)COC(=O)c1ccccc1
O=C(NC1CC1)c1ccc2c(c1)N(Cc1ccc(Cl)cc1)CCS2
O=C(Nc1ccc2c(c1)OCO2)c1cnn2cccnc12
CCc1nc2ccccc2n1Cc1ccccc1F
CN(Cc1ccco1)C(=O)Cn1ncc2c([nH]c3ccccc32)c1=O
CN1CCN(NC(=O)Nc2cc(Cl)cc(Cl)c2)CC1
Cc1ccc2nc(C(=O)N3CCc4c([nH]c5ccccc45)C3c3ccccn3)cn2c1 (stereo not drawn)
Clc1ccc(N=C2SCC3CCCCN23)cc1 (stereo not drawn)
O=S(=O)(c1ccc(Oc2ccc(Br)cc2)cc1)N1CCOCC1
O=S(=O)(Nc1ccc(S(=O)(=O)Nc2cccc3ccccc23)cc1)c1ccccc1
COc1ccc(N(C(=O)c2snc(C(N)=O)c2N)C(C(=O)NC2CCCCC2)c2ccc(C)o2)c(OC)c1 (stereo not drawn)
Cc1ccc(S(=O)(=O)Nc2ccc(N=Nc3ccc(O)cc3)cc2)cc1
O=C(c1ccccc1)c1coc2ccc(O)c(CN3CCOCC3)c12
CCOc1ccc(N=CNc2ccc(OCC)cc2)cc1
COCCSc1ccccc1C(=O)N1CCC(Cc2ccccc2)CC1
O=C(c1ccccc1F)N1CCN(c2ccc([N+](=O)[O-])c3cccnc23)CC1
Cc1ccc(NS(=O)(=O)c2cc(C(=O)N3CCc4ccccc4C3)ccc2Cl)cc1
CCn1cc(CN2CCC(n3nccc3NC(=O)CCOc3ccccc3)CC2)c(C)n1
CCN1CCN(c2ccc(S(=O)(=O)N3CCCCC3)cc2NC(=O)COc2cc(C)ccc2Cl)CC1
CN(C)CCCCOc1cccc(Br)c1
CC(C)c1ccc(C(C)NCCS(=O)(=O)c2ccc(Br)cc2)cc1 (stereo not drawn)
COc1cc2c(C(=O)N3CCN(C)CC3)c(CSc3ccccc3)n(C)c2cc1Br
Cc1c(N2C(=O)/C(=C/c3ccccc3)SC2=S)c(=O)n(-c2ccccc2)n1C
Cc1n[nH]c(C)c1Cc1c(F)cccc1Cl
O=C(Nc1ccc([N+](=O)[O-])cn1)C1CCCCC1
O=c1[nH][nH]c(-c2ccccc2)c1C=Nc1ccc(F)cc1F
COc1ccccc1C1/C(=C(\O)c2ccc3c(c2)OCCO3)C(=O)C(=O)N1Cc1cccnc1 (stereo not drawn)
CCN(CC)CCSc1nnc2c3ccccc3n(Cc3ccccc3)c2n1
CCCn1c(SCC(=O)N2c3ccccc3Sc3ccccc32)nc2c1c(=O)n(C)c(=O)n2C

Each molecule was assayed on transient receptor potential cation channel C4 beta (TRPC4), mouse (assay: activators of mouse TRPC4 channel, confirmation, cell-based, second round, Fluo4, HEK293 TRPC4beta/mu-opioid, 1 µM (AID 2461;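 active = primary screen active and over 50% activation in each of two duplicate runs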)). Settings: Fluo4 calcium fluorescence, at 1 µM.

outcome, inactive:
COc1cc(/C=C2\C(=N)N3N=C(S(C)(=O)=O)SC3=NC2=O)ccc1OC(=O)c1cccs1
c1ccc(CN2CCN(c3nc4ccccc4s3)CC2)cc1
COc1ccccc1N(C(=O)c1snc(C(N)=O)c1N)C(C(=O)NCc1ccccc1)c1ccc(O)cc1 (stereo not drawn)
Cc1ccc(SC(CC(=O)c2ccc(C(C)(C)C)cc2)C(=O)O)cc1 (stereo not drawn)
COc1ccc(C2CC(=O)c3cnc(N4CCN(Cc5ccccc5)CC4)nc3C2)cc1 (stereo not drawn)
CC(=O)Nc1ccc(S(=O)(=O)N2CCN(CCCOc3cc(C)ccc3C)CC2)cc1
COc1cc(/C=C/C(=O)OCC(=O)Nc2c(C)n(C)n(-c3ccccc3)c2=O)ccc1OCC#N
Cc1cc2oc(C(=O)N(Cc3ccco3)C3CCS(=O)(=O)C3)cc(=O)c2cc1Cl (stereo not drawn)
CCOCCCn1cnc2c(c1=O)c1nc3ccccc3nc1n2-c1ccc(C)cc1
O=C(c1ccccc1F)N1CCN(c2ccc([N+](=O)[O-])cc2-n2cccc2)CC1
CN(CC(=O)Nc1ccc(F)cc1)C(=O)COC(=O)c1ccccc1
O=C(NC1CC1)c1ccc2c(c1)N(Cc1ccc(Cl)cc1)CCS2
O=C(Nc1ccc2c(c1)OCO2)c1cnn2cccnc12
CCc1nc2ccccc2n1Cc1ccccc1F
CN(Cc1ccco1)C(=O)Cn1ncc2c([nH]c3ccccc32)c1=O
CN1CCN(NC(=O)Nc2cc(Cl)cc(Cl)c2)CC1
Cc1ccc2nc(C(=O)N3CCc4c([nH]c5ccccc45)C3c3ccccn3)cn2c1 (stereo not drawn)
Clc1ccc(N=C2SCC3CCCCN23)cc1 (stereo not drawn)
O=S(=O)(c1ccc(Oc2ccc(Br)cc2)cc1)N1CCOCC1
O=S(=O)(Nc1ccc(S(=O)(=O)Nc2cccc3ccccc23)cc1)c1ccccc1
COc1ccc(N(C(=O)c2snc(C(N)=O)c2N)C(C(=O)NC2CCCCC2)c2ccc(C)o2)c(OC)c1 (stereo not drawn)
Cc1ccc(S(=O)(=O)Nc2ccc(N=Nc3ccc(O)cc3)cc2)cc1
O=C(c1ccccc1)c1coc2ccc(O)c(CN3CCOCC3)c12
CCOc1ccc(N=CNc2ccc(OCC)cc2)cc1
COCCSc1ccccc1C(=O)N1CCC(Cc2ccccc2)CC1
O=C(c1ccccc1F)N1CCN(c2ccc([N+](=O)[O-])c3cccnc23)CC1
Cc1ccc(NS(=O)(=O)c2cc(C(=O)N3CCc4ccccc4C3)ccc2Cl)cc1
CCn1cc(CN2CCC(n3nccc3NC(=O)CCOc3ccccc3)CC2)c(C)n1
CCN1CCN(c2ccc(S(=O)(=O)N3CCCCC3)cc2NC(=O)COc2cc(C)ccc2Cl)CC1
CN(C)CCCCOc1cccc(Br)c1
CC(C)c1ccc(C(C)NCCS(=O)(=O)c2ccc(Br)cc2)cc1 (stereo not drawn)
COc1cc2c(C(=O)N3CCN(C)CC3)c(CSc3ccccc3)n(C)c2cc1Br
Cc1c(N2C(=O)/C(=C/c3ccccc3)SC2=S)c(=O)n(-c2ccccc2)n1C
Cc1n[nH]c(C)c1Cc1c(F)cccc1Cl
O=C(Nc1ccc([N+](=O)[O-])cn1)C1CCCCC1
O=c1[nH][nH]c(-c2ccccc2)c1C=Nc1ccc(F)cc1F
COc1ccccc1C1/C(=C(\O)c2ccc3c(c2)OCCO3)C(=O)C(=O)N1Cc1cccnc1 (stereo not drawn)
CCN(CC)CCSc1nnc2c3ccccc3n(Cc3ccccc3)c2n1
CCCn1c(SCC(=O)N2c3ccccc3Sc3ccccc32)nc2c1c(=O)n(C)c(=O)n2C
